PubChem BioAssay AID623870 (Broad Institute, 2012)
Screen size: about 390,000 compounds; about 2,600 (0.67%) were called active. The sample holds actives, similar compounds and a random draw of the others, so the mix is not that of the screen. Unmarked numbers belong to inactive results.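 The calls were made as follows: active = mean inhibition of replicates at least 50% and at least half of replicates each reaching 50%; inconclusive = half or more replicates reach 50% but mean below 50%; inactive = the rest.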

These compounds were tested against Transforming acidic coiled-coil-containing protein 3 (Homo sapiens) (UniProt Q9Y6A5) (assay: disruptors of ARNT/TACC3 protein interaction, primary screen, biochemical, AlphaScreen, single concentration (AID 623870;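 also: 0% = complete ARNT plus TACC3 wells and 100% = ARNT alone without TACC3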)). Details: AlphaScreen His-ARNT PAS-B/GST-TACC3 binding, luminescence; at 9.99 µM; hits give high values; TACC3 fragment carries E629A point mutation.

| Compound | inhibition |
| --- | --- |
| COc1ccc(Nc2ncc(C(=O)N3CCN(c4ccccc4OC)CC3)c3ccccc23)cc1 | 1.33% |
| Nc1nnnn1/N=C/c1cc([N+](=O)[O-])ccc1O | 75.7% (active) |
| C/C(=N/N1CCN(Cc2cccc3ccccc23)CC1)c1cccnc1 | 3.31% |
| C[C@@H]1CN([C@H](C)CO)C(=O)c2cc(C#CC3(O)CCCC3)cnc2O[C@H]1CN(C)Cc1ccncc1 | -3.19% |
| COc1ccc(NC(=O)N(C)C[C@@H]2Oc3ccc(NS(C)(=O)=O)cc3C(=O)N([C@@H](C)CO)C[C@@H]2C)cc1 | -7.68% |
| O=c1cc(CCl)nc2scc(-c3ccccc3)n12 | -9.12% |
| CN(C)C(=O)C[C@@H]1CC[C@H]2[C@@H](COC[C@H](O)CN2C(=O)c2ccncc2)O1 | -9.54% |
| COc1ccccc1C(=O)Oc1ccc(N2C(=O)CCC2=O)cc1 | -4.25% |
| Cc1noc(C)c1NC(=O)N[C@H]1C=C[C@@H](CC(=O)Nc2ccccc2)O[C@H]1CO | -3.76% |
| Cc1noc(C)c1NC(=O)Nc1ccc2c(c1)CC(=O)N([C@@H](C)CO)C[C@@H](C)[C@@H](CN(C)Cc1ccc(Cl)c(Cl)c1)O2 | -1.62% |
| c1ccc(-c2cn3c(n2)CCc2ccc4cccnc4c2-3)cc1 | 64.1% (active) |
| Cc1ccc(C(=O)Nc2ccc(C)c(S(=O)(=O)N(C)C)c2)s1 | -4.57% |
| CCCNC(=O)[C@H]1[C@H](CO)[C@H]2Cn3c(ccc(C4=CCCC4)c3=O)[C@H]2N1C(=O)CC | -1.64% |
| CCCNC(=O)Nc1ccc2c(c1)OC[C@@H](C)N(C(=O)c1ccccc1F)C[C@H](C)[C@@H](OC)CN(C)C2=O | -9.6% |
| CC(=O)N(C)C[C@H]1Oc2cc(-c3ccc(C)cc3)ccc2S(=O)(=O)N([C@@H](C)CO)C[C@@H]1C | -9.76% |
| C=CCNC(=S)N/N=C/c1ccc(C)s1 | 3.54% |
| Cc1ccc(S(=O)(=O)Nc2ccc3c(c2)C(=O)N([C@H](C)CO)C[C@H](C)[C@H](CN(C)C(=O)NC(C)C)OCCCC[C@@H](C)O3)cc1 | -2.46% |
| CCS(=O)(=O)Nc1ccc2c(c1)C(=O)N(C)[C@@H]1CC[C@H](CC(=O)N[C@H]3CCN(Cc4ccccc4)C3)O[C@@H]1CO2 | 4.57% |
| CCOC(=O)C1CCN(C(=O)C2CCN(S(=O)(=O)CC)CC2)CC1 | -3.42% |
| COc1cc(C2C(C#N)=C(N)Oc3n[nH]c(-c4ccccn4)c32)cc(OC)c1OC (stereo not given) | 71.4% (active) |
| COc1cccc(N(CC(=O)N2CCc3ccccc3C2)S(C)(=O)=O)c1 | 1.07% |
| CCS(=O)(=O)N1CCCCN2[C@@H](CO)[C@@H](c3ccc(-c4ccccc4)cc3)[C@@H]2C1 | -0.151% |
| COc1cc(Cl)cc(C2NC(=O)NC(C)=C2C(=O)NCc2ccccc2)c1O (stereo not given) | -0.141% |

| Compound | inhibition |
| --- | --- |
| Cc1ccc(NC(=O)CNCc2ccccn2)cc1S(=O)(=O)N(C)C | 71% (active) |
| COCC(=O)N1CC[C@@H]2[C@@H](CO)Nc3ccc(-c4ccc(C(=O)N(C)C)cc4)cc3[C@@H]21 | -12.5% |
| C[C@@H]1CN([C@@H](C)CO)C(=O)c2cc(NS(=O)(=O)c3cccs3)ccc2O[C@H]1CN(C)CC1CCCCC1 | 54.3% (active) |
| C[C@@H](NC(=O)C[C@@H]1C[C@H]2c3cc(NC(=O)C4CCC4)ccc3O[C@H]2[C@@H](CO)O1)c1ccccc1 | -9.96% |
| CN1CCN(C(=O)c2cc3c(c(-c4cccc(-c5ccc(C(=O)N(C)C)cc5)c4)n2)[C@@H](CCO)N([S@](=O)C(C)(C)C)C3)CC1 | -5.08% |
| CO[C@H]1CN(C)C(=O)c2ccc(NC(=O)c3ccc4c(c3)OCO4)cc2OC[C@@H](C)NC[C@@H]1C | -11.2% |
| CCN(CC)CCOc1ccc2c(c1)C(=NNC(=O)c1ccccn1)c1cc(OCCN(CC)CC)ccc1-2 | 58.8% (active) |
| CN(C)Cc1cn(CC[C@H]2CC[C@H](NS(=O)(=O)c3ccccc3)[C@@H](CO)O2)nn1 | -3.47% |
| CCN(CC)c1ccc(/C=N/Nc2nc(C)cc(C)n2)c(O)c1 | 69.4% (active) |
| O=C1c2cccc3cccc(c23)C(=O)N1CCCCCc1n[nH]c(=S)o1 | 28.3% (active) |
| CCCN1C[C@@H](C)[C@H](OC)CN(C)C(=O)c2ccc(NC(=O)C3CCOCC3)cc2OC[C@@H]1C | -0.135% |
| O=C(NCCCc1ccccc1)C(=O)NCC1OCCN1S(=O)(=O)c1ccccc1 (stereo not given) | 0.478% |
| CCc1nnc(NS(=O)(=O)c2ccc(N=Cc3c(C)[nH]n(-c4ccc(C)cc4)c3=O)cc2)s1 | 45.6% (active) |
| C/C(=N\Nc1nc(N2CCOCC2)nc(N2CCOCC2)n1)c1ccc([N+](=O)[O-])cc1 | 15.4% |
| COc1ccccc1NC(=O)N[C@H]1CC[C@H](CCNC(=O)Cc2ccccn2)O[C@@H]1CO | 6.44% |
| O=c1nc2s/c(=C\c3ccco3)c(=O)n2nc1Cc1ccccc1 | 67.7% (active) |
| Cc1cc(C)nc(N2C(=O)CC(Cc3ccccc3)C2=O)n1 (stereo not given) | -0.771% |
| COc1ccc(S(=O)(=O)N(C)C[C@@H]2OCCCC[C@@H](C)Oc3ccc(NS(C)(=O)=O)cc3C(=O)N([C@H](C)CO)C[C@@H]2C)cc1 | -15.8% |
| C=CCOc1ccc(/C=N/NC(=O)C(C)Sc2ccccn2)cc1OCC (stereo not given) | 14.2% |
| O=C(NCCCn1ccnc1)c1cc2c(s1)CCCC2 | 49.3% (active) |
| COCCCNC(=O)Cn1cc(C(=O)C2CC2)c2ccccc21 | 1.82% |
| CCCN(C)C[C@H]1Oc2ncc(C#CCOC)cc2C(=O)N([C@@H](C)CO)C[C@H]1C | -7.68% |
